Measurements from PubChem BioAssay (NCI).
About 83,000 compounds went through this panel and 20% of them were active in at least one assay; those are over-represented in the sample as a whole.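 Note: values are percent growth. 100 is the growth of untreated cells, values between 100 and 0 indicate rising inhibition; between -100 and 0 indicates cell death.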 A number with no mark means an inactive call. Activity calls are given as the source filed them. How the source made its calls: active means growth percent below 10; inactive means the rest.

What was measured:
Assay in all cases: NCI-60 one-dose screen, 48 h (100 = growth as untreated, 0 = no growth, -100 = all killed)
SK-MEL-2 melanoma = settings: 10 µM unless noted
EKVX NSCLC = settings: 10 µM unless noted
SN12C renal = settings: 10 µM unless noted
UO-31 renal = settings: 10 µM unless noted
ACHN renal = settings: 10 µM unless noted
CAKI-1 renal = settings: 10 µM unless noted
A498 renal = settings: 10 µM unless noted
CCRF-CEM leukemia = settings: 10 µM unless noted
MOLT-4 leukemia = settings: 10 µM unless noted
SR leukemia = settings: 10 µM unless noted
RPMI-8226 leukemia = settings: 10 µM unless noted
OVCAR-8 ovarian = settings: 10 µM unless noted
OVCAR-5 ovarian = settings: 10 µM unless noted
SK-OV-3 ovarian = settings: 10 µM unless noted
IGROV1 ovarian = settings: 10 µM unless noted
OVCAR-3 ovarian = settings: 10 µM unless noted
HS 578T breast = settings: 10 µM unless noted
NCI/ADR-RES ovarian = settings: 10 µM unless noted
OVCAR-4 ovarian = settings: 10 µM
TK-10 renal = settings: 10 µM unless noted

| SMILES | growth (SK-MEL-2 melanoma) | growth (EKVX NSCLC) | growth (SN12C renal) | growth (UO-31 renal) | growth (ACHN renal) | growth (CAKI-1 renal) | growth (A498 renal) | growth (CCRF-CEM leukemia) | growth (MOLT-4 leukemia) | growth (SR leukemia) | growth (RPMI-8226 leukemia) | growth (OVCAR-8 ovarian) | growth (OVCAR-5 ovarian) | growth (SK-OV-3 ovarian) | growth (IGROV1 ovarian) | growth (OVCAR-3 ovarian) | growth (HS 578T breast) | growth (NCI/ADR-RES ovarian) | growth (OVCAR-4 ovarian) | growth (TK-10 renal) |
| --- | --- | --- | --- | --- | --- | --- | --- | --- | --- | --- | --- | --- | --- | --- | --- | --- | --- | --- | --- | --- |
| C=C(C)[C@@H]1CC[C@]2(C(=O)NCCNCCNC(=O)OC(C)(C)C)CC[C@]3(C)[C@H](CC[C@@H]4[C@@]5(C)CCC(=O)C(C)(C)[C@@H]5CC[C@]43C)[C@@H]12 | 41.7% [100 µM] | 53.5% [100 µM] | 39.9% [100 µM] | 17.4% [100 µM] | 23.5% [100 µM] | 18.6% [100 µM] | 58.7% [100 µM] | 14.9% [100 µM] | 11.7% [100 µM] | 52.4% [100 µM] | 22.2% [100 µM] | 44.4% [100 µM] | 60.4% [100 µM] | 49.8% [100 µM] | 34.7% [100 µM] | 32.3% [100 µM] | 37.8% [100 µM] | 52.2% [100 µM] |  |  |
| CC1=CC[C@@H]2C(C)(C)[C@@H](O)CC[C@@]2(C)[C@@H]1COc1ccc2ccc(=O)oc2c1 | 68.1% | 72.4% | 32.5% | 2.21% (active) | 48.6% | 36.5% | 83.2% | 41.7% | 37.3% | 71.5% |  | 30.5% | 98% |  | 57.9% | 41.2% | 44.2% | 17.5% | 31% |  |
| C#CC(OC(=O)N(C)C)(c1ccccc1)c1ccc(F)cc1 (centres undefined) | 102% | 116% | 96.7% | 89.3% |  | 91.8% | 105% | 116% | 98% | 108% | 128% | 93.5% | 93.4% | 114% |  |  | 128% | 89.3% | 107% |  |
| O=C(OCc1ccc2c(Cl)cc(Cl)c(O)c2n1)N1CCN(C(=O)c2cc3cc(F)ccc3[nH]2)CC1 | 22.9% | 94.5% | 30.1% | 33.4% | 26.7% | 14.8% | -13.1% (active) | 13.4% | 17.3% | 16.7% | 21.4% | 7.64% (active) | 40.7% | 19.3% | 11.2% | -44.1% (active) | 12.5% | 2.35% (active) | 40% |  |
| O=C(Nc1cccc2ccccc12)c1cc2ccccc2cc1O | 20.9% | 15% | 7.28% (active) | -19.2% (active) |  | -40% (active) | -13.8% (active) |  | 21.4% | 16% | 15.1% | 12.2% | 105% | 0.954% (active) | 7.48% (active) | 19.9% | 32.2% | 4.52% (active) |  | 34.4% |
| O=C(OCc1ccc2c(Cl)cc(Cl)c(O)c2n1)N1CCNCC1 | 59.1% | 33.1% | 32% | 15.3% | 14% | 27% | 24.3% | 26.1% | 33.5% | 14.5% | 44.2% | 28.7% | 55.5% | 40.9% | 34.8% | 33.8% | 53.4% | 9.22% (active) | 23.4% |  |
| O=C(C[n+]1ccn(CC(OCc2ccc(Cl)cc2Cl)c2ccc(Cl)cc2Cl)c1)c1ccc(F)cc1 (centres undefined) | -88% (active) | -77.8% (active) | -93.5% (active) | 84.1% | 26.5% | 79.7% | -12.3% (active) |  | -19.9% (active) | -52.9% (active) | -46.3% (active) | -90.5% (active) | -93.4% (active) | 26.3% |  | -93% (active) | -57.1% (active) | 103% | -96.2% (active) |  |
| O=C(N/N=C1\c2ccccc2-c2cccc(C(=O)O)c21)c1ccc(O)cc1 | 102% | 97.2% | 91.1% | 80.4% |  |  | 73.1% | 89.9% | 99.8% | 110% | 94.2% | 97.4% | 102% | 101% | 97.6% | 96.6% | 82% | 99.8% | 101% | 98.1% |
| O=C1Nc2ccccc2/C1=C/C(=O)c1ccc(N2CCOCC2)cc1 | 99% | 98% | 93.7% | 59.6% | 72.7% | 78.4% | 89.7% | 9.92% (active) | 47.8% | 26.7% | 79.6% | 82.9% | 96.9% | 106% | 70.3% |  | 84% | 100% |  |  |
| C=CCCC1(C)NC(=O)NC1=O (centres undefined) | 102% | 105% | 97.9% | 97.8% | 112% | 93.3% | 88.5% | 85.6% | 83.7% | 94.4% | 104% | 102% | 102% | 94.6% | 115% | 106% | 105% | 103% | 99.4% |  |
| Cn1cc(-c2nnc(-c3cn(C)c4ncc(Br)cc34)o2)c2ccccc21 | 99.1% | 74.1% | 88.2% | 61.4% | 81.4% |  | 86.4% | 102% | 93.6% | 52.7% | 88.5% | 93.4% | 93.4% |  | 65.8% | 88.2% | 89.6% | 68.9% | 90.3% |  |
| CCN(CC)CCSC(=O)C(O)(c1ccccc1)C1CCCC1 (centres undefined) | 106% | 120% | 99.8% | 78.1% | 105% | 92% | 95.7% |  | 91.3% | 96.7% | 109% | 97.8% | 94.6% | 113% |  | 121% | 110% | 84.5% | 119% |  |
| Cn1cc(-c2nnc(-c3cn(C)c4ncc(Br)cc34)s2)c2cc(Br)ccc21 | 101% | 69.2% | 94.5% | 79.8% | 94.2% | 73.9% | 52.6% | -27.5% (active) | 97.3% | 100% | 87.4% | 96.1% | 88.6% |  | 73.9% | 100% | 89.3% | 102% | 93.8% |  |
| Nc1nnc(CSc2nnc3n(Cc4ccccc4)c(=O)c4c5c(sc4n23)CCCC5)s1 | 109% | 93.2% | 91.9% | 84.6% | 94.9% | 10% | 103% | 69.1% | 71.1% | 84% | 65.4% | 98.7% | 103% | 42.7% |  | 92.3% | 106% | 94.4% | 98.8% |  |
| CC(C)[C@H]1COC(=O)N1[C@@H]1C(=O)N([C@@H](CCC(=O)N2CCN(C3CCCC3)CC2)C(=O)N[C@@H]2CCCc3ccccc32)[C@@H]1/C=C/c1cccc(Cl)c1 | 60% | 58.8% | 59.6% | 43.5% | 57.8% | 59.3% | 27.9% | 42% | 24.1% | 19.2% | 22.2% | 74.5% | 105% | 88.1% | 48.4% | 69% | 64.3% | 64.1% | 68.3% |  |
| CC1(C)CC[C@]23CC[C@]4(C)[C@H](CC[C@@H]5[C@@]6(C)C/C(=C/c7cccnc7)C(=O)C(C)(C)[C@@H]6CC[C@]54C)[C@H]2[C@H]1OC3=O | 27.6% [100 µM] | 74.7% [100 µM] | 41.5% [100 µM] | 34.8% [100 µM] | 36.9% [100 µM] | 40.6% [100 µM] | 31.5% [100 µM] | 19.3% [100 µM] | 19.4% [100 µM] | 42.4% [100 µM] | 11.3% [100 µM] | 42.4% [100 µM] | 79.7% [100 µM] | 64.6% [100 µM] | 66.8% [100 µM] | 49.3% [100 µM] | 54.6% [100 µM] | 50.1% [100 µM] |  |  |
